The test relates to A549. As to the kind of experiment: relative viability (normalised to negative control = 1, bortezomib = 0) (fraction); higher = less cytotoxic. The conditions noted are these: inflammatory serum-free RHB-A with cytokines + LPS, 5 d + 24 h CellTiter-Blue. As to the method: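 A549 KRAS-mutant NSCLC cells, pre-treated 5 µM GSK126 or vehicle (DMSO), were seeded at 250 cells/well in 384-well plates in serum-free RHB-A medium with inflammatory cytokines/LPS and treated with Selleck kinase inhibitor and NCI oncology compounds at 30 or 300 nM in triplicate, refreshed at 48 h. Viability was read by CellTiter-Blue after 5 d plus 24 h and normalised per plate with cellHTS2 (mean of bortezomib positive control = 0, mean of negative control = 1).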

[1] abbreviates: compound 30 nM, GSK126 pretreatment: 5 uM GSK126.
The mark [2] stands for this setting: compound 30 nM, GSK126 pretreatment: none (vehicle).
[3] abbreviates: compound 300 nM, GSK126 pretreatment: 5 uM GSK126.
The mark [4] stands for this setting: compound 300 nM, GSK126 pretreatment: none (vehicle).

Structures are written as SMILES. Where a name gives a salt, the structure may show the parent alone. ± gives the standard deviation of the averaged measurements.

Turning to `O=P1(N(CCCl)CCCl)NCCCO1` (stereo not given) [Cyclophosphamide monohydrate; Cyclophosphamide], the relative viability is, setting by setting: under setting [1], 0.799 ± 0.035; under setting [2], 0.813 ± 0.086; under setting [3], 0.877 ± 0.031; under setting [4], 0.941 ± 0.1.

For `NCCCNCCSP(=O)(O)O` [Amifostine], the relative viability was 0.96 ± 0.16 under setting [1], 0.908 ± 0.078 under setting [2], 0.964 ± 0.12 under setting [3] and 0.96 ± 0.078 under setting [4].

`Cn1cc(C2=C(c3cn(C4CCN(Cc5ccccn5)CC4)c4ccccc34)C(=O)NC2=O)c2ccccc21` [Enzastaurin]: the relative viability under setting [1] was 0.823 ± 0.11, the relative viability under setting [2] was 0.831 ± 0.05, the relative viability under setting [3] worked out at 0.789 ± 0.042 and the relative viability under setting [4] stood at 0.802 ± 0.037.

As for `Cn1c(CCCC(=O)O)nc2cc(N(CCCl)CCCl)ccc21` [bendamustine hydrochloride], the relative viability under setting [1] was 0.713 ± 0.012, the relative viability under setting [2] stood at 0.729 ± 0.045, the relative viability under setting [3] came out at 0.784 ± 0.012 and the relative viability under setting [4] amounted to 0.865 ± 0.056.

For the compound `Cc1c(N)nc([C@H](CC(N)=O)NC[C@H](N)C(N)=O)nc1C(=O)N[C@H](C(=O)N[C@H](C)[C@@H](O)[C@H](C)C(=O)N[C@H](C(=O)NCCc1nc(-c2nc(C(=O)NCCC[S+](C)C)cs2)cs1)[C@@H](C)O)[C@@H](OC1OC(CO)C(O)C(O)C1OC1OC(CO)C(O)C(OC(N)=O)C1O)c1cnc[nH]1` (stereo not given in full) [Bleomycin sulfate], the relative viability under setting [1] stood at 0.821 ± 0.13, the relative viability under setting [2] was found to be 0.871 ± 0.061, the relative viability under setting [3] came to 0.739 ± 0.064 and the relative viability under setting [4] is 0.84 ± 0.069.

The values are drawn from the supplement of paper PMC6279402.
